The structures appear in SMILES notation.

The results in this text go back to PubChem BioAssay.

The subject of assay [1] is Human papillomavirus type 1a protein E7 (residues 44-93). Nature of the assay: small molecules binding HPV E7 44-93 – biochemical, small-molecule microarray, residues 44-93, 635 nm fluorescence, primary screen (AID 1108).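 Also: E7 fragment applied at 1 µg/mL in TBST for 1 h at 4 C; score combines spot fluorescence with its signal to noise ratio.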 To be noted: fluorescence 635 nm, higher = more signal.
Assay [2] in a line: hepatitis C replication reporter changes, two-sided – Huh7 cells, luciferase reporter, HCV replication inhibitor project, primary screen (AID 1109).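 Also: huh7 hepatoma cells harbouring a luciferase neomycin HCV replicon reporter; luciferase luminescence as measure of HCV replicon replication; test concentration not given here.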 To be noted: Huh7 HCV replicon luciferase reporter, 48 h; higher = more signal. For orientation: Reporter assays use an easily measured gene product as a stand-in for the process of interest.
The target of assay [3] is Left-right determination factor 2 (Homo sapiens) (UniProt O00292). The assay can be described thus: small molecules binding LEFTY2 protein – biochemical, small-molecule microarray, 635 nm fluorescence scan, primary screen (AID 1110). To be noted: higher = more signal.
Left-right determination factor 2 (Homo sapiens), sequence (O00292 whole entry, looked up): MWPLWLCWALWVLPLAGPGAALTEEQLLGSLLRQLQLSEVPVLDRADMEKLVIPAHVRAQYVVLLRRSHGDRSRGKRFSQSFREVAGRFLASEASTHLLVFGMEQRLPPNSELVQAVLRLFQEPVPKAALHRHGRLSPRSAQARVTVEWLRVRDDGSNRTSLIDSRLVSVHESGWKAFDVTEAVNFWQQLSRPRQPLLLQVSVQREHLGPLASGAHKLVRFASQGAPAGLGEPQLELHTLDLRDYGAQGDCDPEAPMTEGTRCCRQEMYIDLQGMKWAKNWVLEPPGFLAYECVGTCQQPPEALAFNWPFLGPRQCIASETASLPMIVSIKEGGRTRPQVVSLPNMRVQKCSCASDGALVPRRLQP
Assay [4] has as its target Calmodulin-1 (Homo sapiens) (UniProt P0DP23). The assay can be described thus: small molecules binding calmodulin-1 with EGTA – biochemical, small-molecule microarray, Cy5-labelled CALM1, profiling panel (AID 1111).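 Also: labelled calmodulin applied in Tris saline Tween buffer holding calcium plus EGTA and DTT.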 To be noted: Cy5-CALM1 binding fluorescence, higher = more signal.
Assay [5] shares this target. The assay can be described thus: small molecules binding Ca-loaded calmodulin-1 – biochemical, small-molecule microarray, Cy5-labelled CALM1, plus calcium, artefact control for SMM control-protein annotation, profiling panel (AID 1112).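 Also: score merges spot fluorescence with signal to noise from triplicate slides.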 To be noted: Cy5-CALM1 binding fluorescence, higher = more signal.
Assay [6] is described as follows: probe aWnt5a binding to arrayed compounds – biochemical, biotinylated probe, 635/667 nm fluorescence, primary screen (AID 1113).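 Also: score merges 667 nm fluorescence intensity with signal-to-noise per printed feature.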 To be noted: small-molecule microarray, higher = more signal.
Assay [7] in a line: probe aShh binding to arrayed compounds – biochemical, biotinylated probe, 635/667 nm fluorescence, primary screen (AID 1114).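 Also: probe is biotin-labelled aShh protein from a stem cell growth factor screen; measures binding of labelled protein to compounds printed on the slide; score merges feature fluorescence at 667 nm with signal-to-noise.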 To be noted: small-molecule microarray, higher = more signal.
Assay [8] is described as follows: probe aNog binding to arrayed compounds – biochemical, biotinylated probe, 635/667 nm fluorescence, primary screen (AID 1115).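 Also: probe is biotinylated aNog protein used at 0.15 µg/mL for 1 h at 4 C; z-score combines 667 nm fluorescence of each spot with its signal to noise.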 The following applies: small-molecule microarray, higher = more signal.
Assay [9] addresses Torsin-1A-interacting protein 1 (Homo sapiens) (UniProt Q5JTV8). The assay can be described thus: compound microarray binding of lysate hLAP1 – cell lysate, small-molecule microarray, COS7 lysate, 635/667 nm fluorescence, primary screen (AID 1116). The following applies: 635 nm fluorescence, higher = more signal.
In assay [10] the target is Alpha-bungarotoxin (Bungarus multicinctus) (UniProt P60615). Nature of the assay: compounds binding labelled alpha-BTX control protein – biochemical, small-molecule microarray, Alexa647 label, 635/667 nm fluorescence, artefact control for SMM control protein annotation, profiling panel (AID 1117). To be noted: alpha-BTX-A647 binding fluorescence, higher = more signal.
Alpha-bungarotoxin (Bungarus multicinctus), sequence (P60615 whole entry, looked up): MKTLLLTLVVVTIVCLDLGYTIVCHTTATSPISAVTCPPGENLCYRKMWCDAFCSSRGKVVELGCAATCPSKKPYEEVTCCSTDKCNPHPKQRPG

Torsin-1A-interacting protein 1 (Homo sapiens), sequence (Q5JTV8 whole entry, looked up): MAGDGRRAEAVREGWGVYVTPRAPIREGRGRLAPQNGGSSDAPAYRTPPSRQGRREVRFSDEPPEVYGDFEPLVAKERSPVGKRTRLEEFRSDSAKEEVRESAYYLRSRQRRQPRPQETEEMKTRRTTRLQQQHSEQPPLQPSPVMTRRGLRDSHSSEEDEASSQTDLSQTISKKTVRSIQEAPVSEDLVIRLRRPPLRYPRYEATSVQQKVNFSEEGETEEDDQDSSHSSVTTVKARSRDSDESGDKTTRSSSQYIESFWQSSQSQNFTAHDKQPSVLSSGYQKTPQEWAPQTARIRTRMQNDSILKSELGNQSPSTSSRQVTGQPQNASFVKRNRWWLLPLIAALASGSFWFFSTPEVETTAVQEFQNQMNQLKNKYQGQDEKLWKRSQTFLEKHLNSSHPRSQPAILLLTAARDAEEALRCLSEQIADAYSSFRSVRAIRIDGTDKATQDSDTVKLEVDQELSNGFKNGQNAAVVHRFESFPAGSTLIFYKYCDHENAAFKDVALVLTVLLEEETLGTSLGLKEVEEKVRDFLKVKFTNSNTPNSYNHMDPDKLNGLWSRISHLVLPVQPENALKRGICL

As for `Cc1ccccc1C(O)C1C=CC2C(=O)N(c3ccccc3)C(=O)C2N1Nc1ccc(C(C)C)cc1` (stereo not given), the composite z-score in assay [1] is 0.944; in [3], 0.262; in assay [4], 1.22; in assay [5], 0.618; in assay [6], -0.0721; in assay [7] it was 0.14. In addition, the composite z-score came out at 0.209 in assay [8], 0.0331 in assay [9] and 1.16 in assay [10]. This compound gave a z-score in assay [2] of 1.11.
Consider `CC(C)N1C(=O)C[C@@](C(=O)NCC(F)(F)F)(c2ccc([N+](=O)[O-])cc2)[C@H]1c1ccc(CO)cc1`, for which the composite z-score in [1] was 0.627; in [3] it was -0.383; in [4] it was -0.273; in assay [5] it was -0.411; in assay [6], -0.178; in [7] it was -0.372. For the same compound, the composite z-score in assay [8] is -0.368; in [9] it was -0.0079; in assay [10], 0.259. The compound also yielded a z-score in [2] of -0.672.
For the compound `CCOC(=O)C[C@H]1[C@H](OC(=O)c2ccc(C(=O)c3ccccc3)cc2)[C@@H](NC(=O)c2ccccc2)c2cc(OCCCO)ccc2N1C(=O)c1ccc2ccccc2n1`, the composite z-score in assay [1] is 1.31; in [3], 0.495; in assay [4], 1.61; in assay [5] it was 0.506; in [6] it was -0.0614; in assay [7], -0.138. Also, the composite z-score was -0.308 in assay [8], 0.239 in assay [9] and 0.635 in assay [10]. The compound further showed a z-score in assay [2] of -1.16.
Regarding `COCCOC(=O)N1C(=O)[C@@]2(c3cc(C#Cc4ccc(OC)cc4)ccc31)[C@H](c1ccc(O)cc1)N1[C@H](c3ccccc3)[C@H](c3ccccc3)OC(=O)[C@H]1[C@@H]2C(=O)N1CCc2cc(OC)c(OC)cc2C1`, the composite z-score in assay [1] is 1.32; in [3] it was 0.471; in assay [4] it was 1.74; in [5], 0.141; in assay [6], 0.0017; in [7], -0.301. In addition, the composite z-score was 0.27 in assay [8], 0.796 in assay [9] and 0.317 in [10]. In assay [2], this compound displayed a z-score of -0.296.
Consider `COC(=O)C(CC#Cc1ccc2c(c1)[C@]1(C(=O)N2)[C@H](C(=O)Nc2nc3ccccc3s2)[C@H]2C(=O)O[C@H](c3ccccc3)[C@H](c3ccccc3)N2[C@@H]1c1ccc(O)cc1)C(=O)OC`, for which the composite z-score in assay [1] is 1.45; in assay [3], 0.829; in assay [4], 0.728; in [5], 0.255; in assay [6], 0.027; in assay [7], -0.0977. Moreover, the composite z-score in assay [8] stood at 0.406; in assay [9], 1.89; in [10], 0.982. Besides, the z-score in assay [2] is -0.801.
Take `COCCOC(=O)N1C(=O)[C@@]2(c3cc(C#CCNC(N)=O)ccc31)[C@H](C(=O)N1CCN(c3ncccn3)CC1)[C@H]1C(=O)O[C@H](c3ccccc3)[C@H](c3ccccc3)N1[C@@H]2c1ccc(OCCO)cc1`: the composite z-score in [1] is 1.01; in [3], 0.188; in assay [4], 0.392; in assay [5], 0.0615; in assay [6], 0.0031; in assay [7], -0.315. Moreover, the composite z-score in assay [8] is 0.196; in [9], 0.0481; in assay [10], 1.82. For the same compound, the z-score in assay [2] is -0.801.
On to `CCOC(=O)[C@H]1C/C=C/C[C@H](C(=O)OCC)C(=O)O[C@H]2[C@@H](OC)O[C@H](CO)[C@@H](OC(=O)c3c(OC)cccc3OC)[C@@H]2OC1=O`, for which the composite z-score in [1] is -0.908; in [3] it was 0.204; in assay [4], 0.34; in [5], 0.208; in assay [6] it was -0.126; in assay [7] it was 0.244. In addition, the composite z-score in [8] was 0.65; in assay [9], 0.11; in assay [10] it was 1.1. The z-score in [2] was -3.32.
`COC(=O)[C@@]1(Cc2ccccc2)[C@H]2c3cc(C(=O)N4CCCC4)n(Cc4ccc(S(C)(=O)=O)cc4)c3C[C@H]2CN1C(=O)c1ccccc1`: the composite z-score in assay [1] is 0.97; in assay [3], 0.711; in assay [4], 2.61; in assay [5] it was 1.35; in assay [6] it was -0.0965; in [7], -0.34. Besides, the composite z-score was -0.232 in assay [8], 1.86 in assay [9] and 0.863 in assay [10]. Besides, the z-score in [2] is -2.02.
For the compound `C=CCN1C(=O)[C@@]2(CC=C)N=C(c3ccc(OCCCO)cc3)O[C@H]2c2ccccc21`, the composite z-score in [1] was 1.41; in assay [3], 0.984; in assay [4], 3.11; in [5], 0.0457; in [6], 0.026; in assay [7], -0.0886. Besides, the composite z-score in assay [8] turned out to be 0.808; in [9], 1.62; in assay [10] it was 0.951. The compound further registered a z-score in assay [2] of -2.48.
For the compound `Cc1ccc(S[C@]2(C(=O)NCCCN(C)C)CC(=O)N(Cc3cc(C(F)(F)F)cc(C(F)(F)F)c3)[C@@H]2c2ccc(CO)cc2I)cc1`, the composite z-score in assay [1] is -0.0139; in [3], -0.664; in assay [4], 0.325; in assay [5] it was 0.764; in assay [6] it was 0.299; in assay [7], 0.242. In addition, the values for the composite z-score in assay [8], in [9] and in [10] were 1.73, 0.215 and 0.0119, respectively. Moreover, the z-score in assay [2] is -2.1.
Turning to `CC(C)C[C@@H]1NC(=O)[C@@H]2C[C@H](C(=O)O)[C@H](c3cccc(OCCO)c3)N2C1=O`, the composite z-score in assay [1] was -0.366; in assay [3], -0.312; in assay [4], 0.26; in [5], 0.758; in [6] it was -0.147; in assay [7], -0.199. Besides, the results for the composite z-score in [8], in [9] and in [10] were -0.066, 0.517 and -0.937, respectively. Also, the z-score in assay [2] amounted to 0.148.
Regarding `CCCC[C@H]1OB(O)C[C@H]2C1=C(COC)Cn1c(=O)n(-c3ccccc3)c(=O)n12`, the composite z-score in [1] is 0.039; in assay [3], 0.358; in [4] it was -0.215; in assay [5], -0.421; in [6], -0.0792; in [7], -0.0977. Moreover, the composite z-score amounted to 0.445 in assay [8], 0.0892 in assay [9] and 0.0547 in [10]. The same compound returned a z-score in assay [2] of -0.673.
For `CC(C)CNC(=O)[C@@]1(Cc2ccccc2I)c2ccccc2C(=O)N(C2CCCCC2)[C@H]1c1ccc(CO)cc1`, the composite z-score is 0.63 in assay [1]; -0.294 in [3]; 0.424 in assay [4]; 0.349 in assay [5]; 0.0477 in assay [6]; 0.199 in assay [7]. In addition, the composite z-score in assay [8] is -0.237; in assay [9] it was 0.961; in assay [10], 3. The same compound yielded a z-score in [2] of -1.62.
Turning to `CCN(CC)c1ccc(N2CC=CC34O[C@@H]5C=CCCOC(=O)C5[C@H]3C(=O)N(CCCCCCO)[C@@H]4C2=O)cc1` (stereo not given in full), the composite z-score was -0.873 in assay [1]; -0.395 in [3]; -0.235 in [4]; 0.307 in [5]; -0.096 in [6]; -0.26 in assay [7]. Besides, the composite z-score is -0.229 in assay [8], 1.33 in assay [9] and -0.419 in assay [10]. In [2], this compound gave a z-score of 0.234.
Consider `O=C1c2ccccc2[C@](Cc2ccccc2I)(C(=O)NCCN2CCOCC2)[C@H](c2ccc(CO)cc2)N1Cc1ccccc1Cl`, for which the composite z-score in assay [1] was -0.612; in [3], 0.945; in assay [4], 1.51; in assay [5], 0.0568; in assay [6] it was 0.0215; in assay [7], -0.0011. For the same compound, the results for the composite z-score in [8], in assay [9] and in assay [10] were -0.474, 0.896 and 1.47, respectively. The same compound returned a z-score in assay [2] of -2.64.
As for `C=C[C@H](CO[Si](CC)(CC)CC)N(Cc1ccc(OC(C)=O)c(OC)c1)S(=O)(=O)c1ccc(Br)cc1`, the composite z-score in [1] is 1.15; in assay [3], 0.537; in assay [4], 1.41; in assay [5], 0.67; in assay [6] it was 0.101; in assay [7], -0.057. Further, the results for the composite z-score in assay [8], in assay [9] and in [10] were 0.0481, 1.12 and 1.23, respectively. The compound also yielded a z-score in assay [2] of -3.27.
With `CCOC(=O)C[C@H]1[C@H](OC(=O)c2ccc(C(=O)c3ccccc3)cc2)[C@@H](NC(=O)CC(C)C)c2cc(OCCCO)ccc2N1C(=O)c1ccc2ccccc2n1`, the composite z-score is 1.15 in assay [1]; 0.592 in [3]; 0.711 in [4]; -0.297 in assay [5]; -0.0704 in assay [6]; -0.0793 in assay [7]. Besides, the composite z-score in [8] is -0.318; in assay [9] it was 0.547; in assay [10], 0.719. In [2], this compound returned a z-score of -1.22.
